# In PubChem BioAssay (Tox21):
# The source made the active and inactive calls. The call rests on the fitted dose curve; in most records, active means well fitted curve in the direction sought with a large enough effect in the repeat runs; inconclusive means weak or mixed curves; inactive means flat fitted curve, though single readings scatter.
# Test: qHTS assay to test for compound auto fluorescence at 535 nm (green) in HEK293 cells (AID 720680)
# Settings: green autofluorescence 485/535 nm; series mostly up to 91.3 µM; fluorescence, % of fluorescein: at the top concentration
# From the text: U.S. Tox21 Program National Center for Advancing Translational Sciences [NCATS] NIH Chemical Genomics Center [NCGC] U.S. Environmental Protection Agency [EPA] National Institutes of Environmental Health Sciences [NIEHS] National Toxicology Program [NTP] U.S. Food and Drug Administration [FDA] Tox21 Assay Overview: Compound auto fluorescence often interferes with screening of the compound library against various biological targets and signaling pathways. Some of these compounds may have fluorophoric properties. Such properties may interfere with the assay outputs resulting in false positives and/or negatives. To decrease such complications and ensure the compound activities are relevant in terms of biological response, the Tox21 10K compound library was screened for auto fluorescence. From the fluorophores used as reporter signals in our screening assays, the auto fluorescence equivalencies of compounds against three fluorophores have been evaluated: Triamterene, Fluorescein and Rose Bengal sodium for blue, green and red fluorescence, respectively. The fluorescence intensities were measured using Excitation/Emission wavelengths at 405/460nm, 485/535nm and 540/590nm for blue, green and red labels, respectively. This assay includes the green fluorescence data.
# Tox21 Assay Protocol Summary: 2,000 HEK293 cells in 5 uL of culture medium containing 10% dialyzed FBS per well were dispensed into black wall/clear bottom 1536-well plates using a Multidrop Combi Dispenser (Thermo Scientific). The assay plates were incubated for 4-5 hr at 37C to allow cell attachment to the well bottom, followed by the transfer of 23 nL compound or DMSO vehicle by a pintool work station (Kalypsys, San Diego, CA). After the assay plates were incubated overnight at 37C and 5% CO2, fluorescence intensities in the assay plates were measured by an Envision (PerkinElmer, Shelton, CT) plate reader using three labels for measuring blue, green and red fluorescence at […] 460, 535 and 590nm respectively.
# On the % scale 0 is the no-effect control and ±100 the full control effect.
Structure (SMILES),"fluorescence, % of fluorescein",outcome
C/C=C\C/C=C/CCCCCCCCOC(C)=O,0.16% (inactive),–
Cc1c(C)c2c(c(C)c1OC(=O)CCC(=O)OCCO)CC[C@@](C)(CCC[C@H](C)CCC[C@H](C)CCCC(C)C)O2,-0.272% [at 46 µM] (inactive),–
Oc1cccc(O)c1O,–,inactive
C=Cc1ccc(S(=O)(=O)O)cc1,–,inactive
c1csc(SSc2cccs2)c1,0.0288% (inactive),–
Oc1ccc(Cl)c2cccnc12,-0.0422% [at 46 µM] (inactive),–
CCCC(C(=O)OCCN(CC)CC)(c1ccccc1)c1ccccc1,0.0991% [at 46 µM] (inactive),–
CC(=O)N/N=C/c1ccc([N+](=O)[O-])o1,-0.27% [at 46 µM] (inactive),–
COc1cc(C(=O)NC2CCN(C)CC2)ccc1Nc1ncc2c(n1)N(C1CCCC1)CC(F)(F)C(=O)N2C,-0.147% (inactive),–
CC[C@]1(O)C[C@H]2CN(CCc3c([nH]c4ccccc34)[C@@](C(=O)OC)(c3cc4c(cc3OC)N(C=O)[C@H]3[C@@](O)(C(=O)OC)[C@H](OC(C)=O)[C@]5(CC)C=CCN6CC[C@]43[C@@H]65)C2)C1,0.0691% [at 46 µM] (inactive),–
CCC(C)COC(=O)CC(C)C (stereo not given),0.0267% (inactive),–
Nc1cccc2c1CN(C1CCC(=O)NC1=O)C2=O (stereo not given),0.0684% [at 46 µM] (inactive),–
CC(=O)Nc1ccc(C)cc1C,0.0627% (inactive),–
Cc1ccc(CO)cc1,0.0558% [at 95.7 µM] (inactive),–
OC[C@H]1O[C@@H](n2cnc3c(=S)nc[nH]c32)[C@H](O)[C@@H]1O,0.0594% [at 46 µM] (inactive),–
N#CCCN(CCO)CCO,-0.178% (inactive),–
CC1=C(CC=O)C(C)(C)CCC1,-0.222% (inactive),–
CN(C)CCN1C(=O)c2ccccc2N(C)c2ccccc21,0.0114% [at 46 µM] (inactive),–
Clc1ccc(Nc2nnc(Cc3ccncc3)c3ccccc23)cc1,–,inactive
COC(=O)C1=C(C)NC(C)=C(C(=O)O[C@@H]2CCCN(Cc3ccccc3)C2)[C@@H]1c1cccc([N+](=O)[O-])c1,0.182% [at 46 µM] (inactive),–

Structure (SMILES),"fluorescence, % of fluorescein",outcome
COc1ccccc1Oc1c(NS(=O)(=O)c2ccc(C(C)(C)C)cc2)nc(-c2ncccn2)nc1OCCO,-0.0981% [at 46 µM] (inactive),–
Cc1cscn1,0.0232% (inactive),–
COc1cc(N)c(Cl)cc1C(=O)NC1CCN(CCCOc2ccc(F)cc2)CC1OC (stereo not given),0.0057% [at 18.6 µM] (inactive),–
CCCCCCCCOc1ccc(C(=O)O)cc1,-0.0393% (inactive),–
CCOC(=O)c1ccc(C#Cc2ccc3c(c2)C(C)(C)CCS3)nc1,0.0682% [at 46 µM] (inactive),–
COc1ccccc1N1CCN(CC(O)COc2cccc3ccccc23)CC1 (stereo not given),0.127% [at 46 µM] (inactive),–
CN1CCCN=C1COC(=O)C(O)(c1ccccc1)C1CCCCC1 (stereo not given),0.0236% [at 46 µM] (inactive),–
COc1ncnc(NS(=O)(=O)c2ccc(N)cc2)c1OC,-0.445% [at 46 µM] (inactive),–
NC(=O)c1ccncc1,0.0453% [at 95.7 µM] (inactive),–
CC=C(Cl)Cl,-0.0798% (inactive),–
CN1CCCC(n2nc(Cc3ccc(Cl)cc3)c3ccccc3c2=O)CC1 (stereo not given),-0.0698% [at 46 µM] (inactive),–
C=C1c2cccc(O)c2C(O)=C2C(=O)[C@]3(O)C(O)=C(C(N)=O)C(=O)[C@@H](N(C)C)[C@@H]3[C@@H](O)[C@H]12,0.0422% [at 18.6 µM] (inactive),–
O=Cc1c2ccccc2c(Cl)c2ccccc12,-0.0035% [at 46 µM] (inactive),–
C=C/C(C)=C/C/C=C(\C)CCC=C(C)C,0.0657% (inactive),–
Cc1ccccc1S,0.0383% (inactive),–
OCCOCC#CCOCCO,-0.0988% (inactive),–
Cc1cc(C)cc(N)c1,-0.0239% [at 95.7 µM] (inactive),–
C[C@@]12CCC[C@H]1[C@@H]1CC[C@H]3C[C@@H](O)CC[C@]3(C)[C@H]1CC2,-0.106% [at 46 µM] (inactive),–
O=C1CCCCCCCCCCOCCCCO1,0.0288% (inactive),–
Cc1ccc(Cl)c(Nc2ccccc2C(=O)O)c1Cl,-0.157% [at 46 µM] (inactive),–
